Data published in the supplement of paper PMC8975748.
Where a name gives a salt, the structure may show the parent alone.

The molecules below were run on Saccharomyces cerevisiae BY4741 SeMeCo community (assay: z-score of subpopulation abundance vs DMSO median, subpopulation auxotrophic for HL; higher = larger share of this subpopulation than in DMSO controls). Conditions: 10 µM; 24 h; SM minimal medium; subpopulation (auxotrophy): HL.
Experimental: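 Fluorescent four-plasmid SeMeCo (self-establishing metabolically cooperating S. cerevisiae BY4741 community; plasmids pH-mRuby2, pL-mWasabi, pU-eCFP, pM-TagRFP657) was grown 24 h in minimal SM medium with each Selleck FDA-approved drug at 10 µM in 384-well plates. Cells were fixed and imaged by high-content confocal microscopy. For each auxotrophic subpopulation (and the prototroph), a z-score gives the deviation from the DMSO vehicle-control population median.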
In the case of CN(C)C(=O)Oc1cccc([N+](C)(C)C)c1 [Neostigmine Bromide], the “z-score of subpopulation abundance” value is reported as -0.44.
With CC(NC(C)(C)C)C(=O)c1cccc(Cl)c1 (stereo not given) [Amfebutamone (Bupropion) HCl] the “z-score of subpopulation abundance” value was 0.03.
With CCC1=C[C@H]2CN3CCc4c([nH]c5ccccc45)[C@](C(=O)OC)(C2)[C@H]13 [Catharanthine] the “z-score of subpopulation abundance” value was -1.12.
For CCN(C)C(=O)Oc1cccc([C@H](C)N(C)C)c1 [Rivastigmine], the “z-score of subpopulation abundance” value was -0.54.
For N#Cc1nn(-c2c(Cl)cc(C(F)(F)F)cc2Cl)c(N)c1[S+]([O-])C(F)(F)F (stereo not given) [Fipronil], the “z-score of subpopulation abundance” value was 0.71.
For CCN1CC2(OC(=O)c3ccccc3NC(C)=O)CCC(OC)C34C1C(CC23)C1(O)CC(OC)C2CC4C1(O)C2OC (stereo not given) [Lappaconitine], the “z-score of subpopulation abundance” value was -0.26.
With CN1c2ccccc2C(NCCCCCCC(=O)O)c2ccc(Cl)cc2S1(=O)=O (stereo not given) [Tianeptine sodium] the “z-score of subpopulation abundance” value was -0.07.
C=C[C@H]1CN2CC[C@H]1C[C@H]2[C@H](O)c1ccnc2ccccc12 [Cinchonidine] was tested, and the “z-score of subpopulation abundance” value was -0.64.
In the case of NCC(O)c1ccc(O)cc1 (racemic) [(+,-)-Octopamine HCl], the “z-score of subpopulation abundance” value is reported as -1.17.
With CNC1CC(N)C(O)C(OC2OC(CO)C(O)C3OC4(OC(C(N)CO)C(O)C(O)C4O)OC23)C1O (stereo not given) [Hygromycin B] the “z-score of subpopulation abundance” value was -0.22.
For CN1[C@@H]2CC[C@H]1C[C@@H](OC(=O)C(CO)c1ccccc1)C2 (stereo not given in full) [Atropine sulfate monohydrate], the “z-score of subpopulation abundance” value was -0.69.
In the case of CN(C)[C@@H]1C(=O)C(C(N)=O)=C(O)[C@@]2(O)C(=O)C3=C(O)c4c(O)cccc4[C@@](C)(O)[C@H]3[C@H](O)[C@@H]12 [Oxytetracycline Dihydrate], the “z-score of subpopulation abundance” value is reported as 0.03.
For CC(=O)O[C@H]1C[C@@H]2CC[C@@H]3[C@H](CC[C@@]4(C)[C@H]3C[C@H]([N+]3(C)CCCCC3)[C@@H]4OC(C)=O)[C@@]2(C)C[C@@H]1[N+]1(C)CCCCC1 [Pancuronium dibromide], the “z-score of subpopulation abundance” value was 0.38.
O=[N+]([O-])C(Br)(CO)CO [Bronopol] was tested, and the “z-score of subpopulation abundance” value was -1.08.
With CC[N+](C)(CC)CCOC(=O)C(O)(c1ccccc1)c1ccccc1 [Methylbenactyzine Bromide] the “z-score of subpopulation abundance” value was -0.61.
In the case of CN[C@@H]1[C@@H](O)[C@@H](O[C@@H]2[C@@H](O)[C@H](O[C@H]3O[C@H]([C@@H](C)O)[C@@H](O)[C@H](O)[C@H]3N)[C@@H](N)C[C@H]2N)OC[C@]1(C)O [Geneticin (G418 Sulfate)], the “z-score of subpopulation abundance” value is reported as -0.02.
CC1(C)SC2C(N)C(=O)N2C1C(=O)O (stereo not given) [6-Aminopenicillanic acid] was tested, and the “z-score of subpopulation abundance” value was -0.37.
In the case of CN1C(=O)COc2c(C(=O)NC3CN4CCC3CC4)cc(Cl)cc21 (stereo not given) [Azasetron HCl], the “z-score of subpopulation abundance” value is reported as 1.41.
In the case of C#C[C@]1(O)C=C[C@H]2[C@@H]3CCC4=CC(=O)CC[C@@H]4[C@H]3CC[C@@]21CC [Gestodene], the “z-score of subpopulation abundance” value is reported as 0.13.
CN1[C@@H]2CC[C@H]1C[C@@H](OC(=O)[C@H](CO)c1ccccc1)C2 [Hyoscyamine] was tested, and the “z-score of subpopulation abundance” value was -0.72.
With COc1cc2c(cc1OC)C1CC(=O)C(CC(C)C)CN1CC2 (stereo not given) [Tetrabenazine (Xenazine)] the “z-score of subpopulation abundance” value was 0.31.
CN(C)[C@@H]1C(=O)C(C(N)=O)=C(O)[C@@]2(O)C(=O)C3=C(O)c4c(O)ccc(Cl)c4[C@@](C)(O)[C@H]3C[C@@H]12 [Chlortetracycline HCl] was tested, and the “z-score of subpopulation abundance” value was 0.38.
For O=c1[nH]c2ccccc2n1CCCN1CCC(n2c(=O)[nH]c3cc(Cl)ccc32)CC1 [Domperidone], the “z-score of subpopulation abundance” value was 0.19.
For NCCc1c[nH]c2ccc(O)cc12 [Serotonin HCl], the “z-score of subpopulation abundance” value was -0.74.
For CCCN1C[C@H](CSC)C[C@@H]2c3cccc4[nH]cc(c34)C[C@H]21 [Pergolide Mesylate], the “z-score of subpopulation abundance” value was -0.35.
CN[C@@H]1[C@@H](O)[C@@H](O[C@@H]2[C@@H](O)[C@H](O[C@H]3O[C@H](CN)CC[C@H]3N)[C@@H](N)C[C@H]2N)OC[C@]1(C)O.CN[C@@H]1[C@@H](O)[C@@H](O[C@@H]2[C@@H](O)[C@H](O[C@H]3O[C@H]([C@@H](C)N)CC[C@H]3N)[C@@H](N)C[C@H]2N)OC[C@]1(C)O.CN[C@@H]1[C@@H](O)[C@@H](O[C@@H]2[C@@H](O)[C@H](O[C@H]3O[C@H]([C@@H](C)NC)CC[C@H]3N)[C@@H](N)C[C@H]2N)OC[C@]1(C)O [Gentamicin Sulfate] was tested, and the “z-score of subpopulation abundance” value was -1.11.
In the case of C[C@@H]1CC[C@H]2[C@@H](C)C(=O)O[C@@H]3O[C@@]4(C)CC[C@@H]1[C@]32OO4 [Artemisinin], the “z-score of subpopulation abundance” value is reported as -0.27.
For Cn1cc(C2=C(c3cn(C4CCN(Cc5ccccn5)CC4)c4ccccc34)C(=O)NC2=O)c2ccccc21, the “z-score of subpopulation abundance” value was -1.11.
In the case of C=CCN1C[C@H](C(=O)N(CCCN(C)C)C(=O)NCC)C[C@@H]2c3cccc4[nH]cc(c34)C[C@H]21 [Cabergoline], the “z-score of subpopulation abundance” value is reported as -0.49.
In the case of C[N+]1(C)[C@@H]2C[C@@H](OC(=O)[C@H](CO)c3ccccc3)C[C@H]1[C@@H]1O[C@@H]12 [Methscopolamine], the “z-score of subpopulation abundance” value is reported as -0.05.
COC(=O)C1=CCCN(C)C1 [Arecoline HBr] was tested, and the “z-score of subpopulation abundance” value was 0.21.
CC[C@@H](C(N)=O)N1CCCC1=O [Levetiracetam] was tested, and the “z-score of subpopulation abundance” value was -1.01.
With COc1ccc(C=O)cc1 [p-Anisaldehyde] the “z-score of subpopulation abundance” value was -0.29.
CC(C)(O)C(Cl)(Cl)Cl [Chlorobutanol] was tested, and the “z-score of subpopulation abundance” value was -0.54.
For C[C@@H]1O[C@@H](O[C@H]2C[C@@H](O)[C@]3(CO)[C@H]4[C@H](O)C[C@]5(C)[C@@H](C6=CC(=O)OC6)CC[C@]5(O)[C@@H]4CC[C@]3(O)C2)[C@H](O)[C@H](O)[C@H]1O [Ouabain], the “z-score of subpopulation abundance” value was -1.05.
NC(=O)CN1CCCC1=O [Piracetam] was tested, and the “z-score of subpopulation abundance” value was 0.98.
With C=C(C)[C@H]1Cc2c(ccc3c2O[C@@H]2COc4cc(OC)c(OC)cc4[C@@H]2C3=O)O1 [Rotenone (Barbasco)] the “z-score of subpopulation abundance” value was 0.53.
CCN(CC)CCOC(=O)C(O)(c1ccccc1)c1ccccc1 [Benactyzine hydrochloride] was tested, and the “z-score of subpopulation abundance” value was -0.47.
For Nc1ccncc1 [4-Aminopyridine], the “z-score of subpopulation abundance” value was 0.38.
With CCOC(=O)Nc1ccc(NCc2ccc(F)cc2)cc1N [Retigabine 2HCl] the “z-score of subpopulation abundance” value was 1.24.
